Screening data deposited in PubChem by several laboratories.
Most compounds without a hit are left out; they make up all but 2.6% or so of the library.
LMP1 NFkB inh – EBV LMP1-driven NF-kappaB luciferase reporter inhibitors, primary screen, cell-based, luminescence, single point | inhibition, % at 12.5 µM | 350,000 compounds, 0.69% hits | LMP1-induced NF-kappaB luciferase reporter cells; in the data active means inhibition above about 41%; inconclusive means no clear call, values can overlap the other calls
LGR2 inh – inhibitors of bursicon-induced LGR2 CRE-luciferase signal, primary screen, cell-based, HEK293, CRE-luciferase reporter, bursicon stimulation; Drosophila bursicon receptor LGR2 (rickets); 380,000 compounds, 0.35% hits; inhibition, % at 9.99 µM; AID 720647, 2013; bursicon-stimulated, 4 h;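 active means drop in luminescence signal, shown as inhibition above about 50% in the replicate tests, limit read from the data, passing the limit was not always enough; inconclusive means probably only some replicates passing the limit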;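 further: agonist challenge used bursicon conditioned medium at about half maximal strength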
TROY NFkB inh – inhibitors of TROY-driven NF-kB signaling, primary screen, Q293 LMP1-TROYcd cells, NF-kB luciferase, uHTS. Q293 LMP1-TROYcd NF-kB luciferase reporter, 4 h. inhibition, % at 10 µM. 360,000 compounds, 0.98% hits;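 active means compounds whose plate-normalised and pattern-corrected inhibition of the luciferase reporter signal at the single screening dose is 50% or more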
TWEAK Fn14 block – inhibitors of TWEAK-Fn14 signaling, primary screen, luciferase reporter cells, uHTS. TWEAK-stimulated Fn14 reporter cells, luciferase luminescence, 8 h. inhibition, % at 10 µM. 360,000 compounds, 2% hits. AID 1159606, 2016; in the data active means inhibition above about 50%
EWS-Fli inh – EWS/Fli-driven NR0B1 reporter inhibitors, primary screen, A673 cells, NR0B1 luciferase, luminescence, MLPCN library. inhibition, % at 12.6 µM. 350,000 compounds, 0.67% hits. viability-normalised;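 active means mean inhibition of at least 50% after viability correction, with every replicate also passing that limit; inconclusive means mean reaches 50% but only one of two replicates passes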;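 further: firefly luciferase signal divided by Alamar Blue viability fluorescence both relative to DMSO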
Numbers stand for hits; – = inactive; ? = inconclusive; · = no result shown.

SMILES	LMP1 NFkB inh	LGR2 inh	TROY NFkB inh	TWEAK Fn14 block	EWS-Fli inh
C[C@@H]1CN([C@H](C)CO)C(=O)c2cc(NS(C)(=O)=O)ccc2O[C@H]1CN(C)S(=O)(=O)c1ccc(F)cc1	·	–	·	·	–
O=C(Cc1ccc(Cl)cc1)Nc1ncc([N+](=O)[O-])s1	–	–	–	–	–
CN(C)c1ccc(/C=C/c2cccc[n+]2[O-])cc1	–	·	–	–	–
Cc1ccc(C)c(Cn2nc(-c3ccccc3)ccc2=O)c1	–	–	56	–	–
COC(=O)c1ccc2ccccc2n1	·	·	–	–	·
CCCNC(=O)Nc1ccc2c(c1)OC[C@@H](C)N(Cc1ccncc1)C[C@H](C)[C@H](OC)CN(C)C2=O	·	–	·	·	–
Cc1ccc(-c2ccc([C@@H]3[C@H]4CN(C(=O)c5ccncc5)CC(=O)N4[C@H]3CO)cc2)cc1	·	–	·	·	–
Cc1cc(C(=O)COC(=O)c2cccc(S(=O)(=O)N(C)C)c2)c(C)n1CC1CCCO1 (stereo not drawn)	–	–	–	–	–
Cc1ccc(NC2=C(N3CCCCC3)C(=O)c3ccccc3C2=O)cc1	–	–	–	64	·
C=C1CC2(OC1=O)c1ccccc1CCc1ccccc12	–	76	51	–	52
COC(=O)Nc1sc2c(c1C(=O)NCc1ccco1)CCCC2	56	·	–	–	·
c1ccc2c(c1)Nc1cc3ccccc3cc1S2	–	–	–	–	–
COc1ccc(S(=O)(=O)Nc2ccc3c(c2)C(=O)N([C@H](C)CO)C[C@@H](C)[C@@H](CN(C)C(=O)CCCN(C)C)OCCCC[C@H](C)O3)cc1	·	–	·	·	–
Cc1ccc(NS(=O)(=O)c2cc(Br)cnc2N)c(Cl)c1	–	–	–	–	–
Cc1ccc2[nH]c3c(N4CCN(Cc5ccccc5)CC4)ncnc3c2c1	58	·	55	103	·
Nc1ncccc1OCc1cccc(C(F)(F)F)c1	–	–	–	–	–
CCOc1ccc(NC(=O)CCCc2cc(-c3ccc(OCC)cc3)on2)cc1	–	·	–	–	·
Cc1ccc(OCc2nnc(SCC(=O)Nc3sc(C)c(C)c3C#N)n2C)cc1	–	·	–	52	·
COC(=O)Cn1c(O)c(N=NC(=O)CNC(=O)c2ccc3c(c2)OCCO3)c2ccccc21	–	–	–	–	·
C[N+](C)(CCOc1ccccc1)Cc1ccccc1 (tested in a mixture with another compound)	–	–	71	–	·
O=S(=O)(c1ccc(NC(=S)Nc2ccccc2)cc1)N1CCOCC1	–	–	–	–	–
COc1ccc(-c2nc3ccccc3[nH]2)cc1	–	–	–	65.8	–
O=C(Nc1ccccc1C(=O)O)c1cccc(NC(=O)c2ccccc2Cl)c1	–	–	–	–	–
C/C=C/c1ccc([C@H]2[C@H](CO)N3CCCCN(S(=O)(=O)c4cccc(C)c4)C[C@@H]23)cc1	·	–	·	·	–
COc1ccc(C(=O)N2CCNC(=O)C2CC(=O)Nc2ccc(C)cc2)cc1 (stereo not drawn)	–	–	–	54.7	–
SMILES	LMP1 NFkB inh	LGR2 inh	TROY NFkB inh	TWEAK Fn14 block	EWS-Fli inh
COc1ccc(C(C#N)=C2C=CC(=NO)C=C2)cc1	–	–	–	–	–
COc1ccccc1S(=O)(=O)N1CC[C@@H]2[C@H](CO)Nc3ccc(-c4ccccc4)cc3[C@@H]21	·	–	·	·	–
CNc1nc(Nc2ccc(C)c(Cl)c2)c2cnn(C)c2n1	–	–	–	–	–
COCC(=O)N(C)C[C@H]1Oc2ncc(C3=CCCC3)cc2C(=O)N([C@@H](C)CO)C[C@H]1C	·	–	·	·	–
O=C(Nc1ccc(N2CCCCC2)cc1)c1ccc([N+](=O)[O-])o1	–	–	–	–	–
CCOC(=O)c1ccc(NC(=O)NCCc2cnc[nH]2)cc1	–	–	–	60	–
COc1ccc(/C=C/c2nc3ccccc3c(=O)o2)cc1	51	90	83	97	71
C[C@@H]1CN([C@@H](C)CO)C(=O)c2ccccc2-c2ccccc2CO[C@@H]1CN(C)C(=O)c1ccc(F)cc1	·	–	·	·	–
Cc1nc(-c2ccc(C(=O)Nc3ccccc3F)cc2)cs1	–	83	66	90	61
CO[C@@]12[C@@H]3N[C@@H]3CN1C1=C(C(=O)C(N)=C(C)C1=O)[C@@H]2COC(N)=O	61.6	–	–	–	–
COc1ccc(C(C(=O)NCC2CCCO2)N(Cc2ccco2)C(=O)c2snc(C(N)=O)c2N)cc1OC (stereo not drawn)	–	–	–	52	–
COc1ccccc1/C=N/Nc1nncc2ccccc12	–	–	–	–	–
O=c1[nH]c(=O)n(C2OC(CO)C(O)C(O)C2O)cc1F (stereo not drawn)	·	·	·	·	–
C=CCn1c2ccccc2c2nnc(SCCCn3c(=O)[nH]c4ccccc43)nc21	–	·	68	60	·
CO[C@H]1CN(C)C(=O)c2cc(NC(=O)c3ccc(F)cc3)ccc2OC[C@@H](C)NC[C@H]1C	·	–	·	·	–
COc1ccc(NC(=O)c2sc3nc(C)nc(N4CCN(c5ccccn5)CC4)c3c2C)cc1Cl	–	–	–	–	–
Cc1cccc(C)c1N1C(=O)CCC(C)(C)C1=O	50	–	–	–	–
C[C@@H]1CN([C@@H](C)CO)C(=O)c2cc(NS(=O)(=O)c3ccccc3)ccc2O[C@H]1CN(C)Cc1ccc2c(c1)OCO2	·	–	·	·	–
c1cc2c(cc1C1=NNC(=NC3CC3)SC1)OCCO2	84	55	89	104	79
C[C@@H]1C2CC(C/C2=N\NC(=O)c2ccncc2)C1(C)C (stereo partly drawn)	72	–	–	–	·
CCNC(=O)C[C@@H]1CC[C@H]2[C@@H](COc3ccc(NC(=O)c4cc(C)on4)cc3C(=O)N2C)O1	·	–	·	·	–
O=C1NCCN1CCNS(=O)(=O)c1ccc(F)cc1	–	–	65	53	–
O=C(Nc1ccc2c(c1)OCCO2)C(c1ccnc2ccccc12)N1CCN(c2ccc(F)cc2)CC1 (stereo not drawn)	·	–	–	–	–
Cc1ccc(NC(=O)C2=C(c3ccccc3)S(=O)(=O)CCS2(=O)=O)cc1	93	–	74	88	65
